Source: the supplement of paper PMC10849652
The full data set covers some 7,900 targets. This sample favours those with a hit. About 0.6% of all pairs of compound and target were hits. A number with no mark means an inactive call.

Experiments:
Experiment in all cases: log2 fold change, soluble protein after heating vs DMSO (PISA); higher = thermal stabilisation; K562 cells, 10 uM, 30 min; active = over 0.2 and 3.5 SD of the protein, either way, in both replicates (recomputed)
[1] = compound: NC(=O)Nc1cc(-c2cccc(F)c2)sc1C(=O)N[C@H]1CCCNC1
How it was run: (§1)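 K562 cells (2×10^6 cells/mL) were treated with 10 μM compound for 30 min, and aliquots were heated for 3 min over 48°C-58°C. Pooled aliquots were extracted in PBS with 0.5% NP-40 at 4°C, and the supernatant after 21,000xg for 90 min was measured by TMTpro 16plex LC-MS/MS with channel sums equalised. Reported thermal stability, relative to control samples and from duplicates, is a log2 fold change.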

[2] = compound: NC(=O)c1cnc(N[C@@H]2CCCC[C@@H]2N)nc1Nc1cccc(-n2nccn2)c1
How it was run: as §1

[3] = compound: NC1(c2ccc(-c3nc4ccn5c(=O)[nH]nc5c4cc3-c3ccccc3)cc2)CCC1
How it was run: as §1

[4] = compound: NCC(=O)Nc1ccc(-n2nc(C(F)(F)F)cc2-c2ccc3c(ccc4ccccc43)c2)cc1
How it was run: as §1

entinostat = compound: Nc1ccccc1NC(=O)c1ccc(CNC(=O)OCc2cccnc2)cc1 [entinostat]
How it was run: as §1

vorinostat = compound: O=C(CCCCCCC(=O)Nc1ccccc1)NO [vorinostat]
How it was run: as §1

citarinostat = compound: O=C(CCCCCCNC(=O)c1cnc(N(c2ccccc2)c2ccccc2Cl)nc1)NO [citarinostat]
How it was run: as §1

silmitasertib = compound: O=C(O)c1ccc2c(c1)nc(Nc1cccc(Cl)c1)c1ccncc12 [silmitasertib]
How it was run: as §1

[5] = compound: O=C1NC(=O)C(c2cnc3ccccn23)=C1c1cn2c3c(cc(F)cc13)CN(C(=O)N1CCCCC1)CC2
How it was run: as §1

[6] = compound: c1cc(OCCN2CCCCC2)cc(-c2n[nH]c3ccc(-c4nnc[nH]4)cc23)c1
How it was run: as §1

UniProt Q5VTL8, sequence (Q5VTL8 whole entry, looked up): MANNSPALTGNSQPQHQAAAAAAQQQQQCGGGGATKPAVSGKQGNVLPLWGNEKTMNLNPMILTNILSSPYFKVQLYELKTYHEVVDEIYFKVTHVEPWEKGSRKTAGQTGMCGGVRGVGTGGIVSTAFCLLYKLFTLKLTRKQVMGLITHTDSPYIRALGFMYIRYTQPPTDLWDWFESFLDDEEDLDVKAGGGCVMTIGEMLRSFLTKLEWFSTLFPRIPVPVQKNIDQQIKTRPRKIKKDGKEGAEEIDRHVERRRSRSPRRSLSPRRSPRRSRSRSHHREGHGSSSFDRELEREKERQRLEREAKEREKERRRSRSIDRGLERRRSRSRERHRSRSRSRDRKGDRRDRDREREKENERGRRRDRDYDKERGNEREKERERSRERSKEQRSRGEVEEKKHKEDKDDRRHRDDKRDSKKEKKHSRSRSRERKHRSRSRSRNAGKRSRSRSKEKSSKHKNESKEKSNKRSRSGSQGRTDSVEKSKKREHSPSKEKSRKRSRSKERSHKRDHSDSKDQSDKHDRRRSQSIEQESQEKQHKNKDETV
UniProt Q16513, sequence (Q16513 whole entry, looked up): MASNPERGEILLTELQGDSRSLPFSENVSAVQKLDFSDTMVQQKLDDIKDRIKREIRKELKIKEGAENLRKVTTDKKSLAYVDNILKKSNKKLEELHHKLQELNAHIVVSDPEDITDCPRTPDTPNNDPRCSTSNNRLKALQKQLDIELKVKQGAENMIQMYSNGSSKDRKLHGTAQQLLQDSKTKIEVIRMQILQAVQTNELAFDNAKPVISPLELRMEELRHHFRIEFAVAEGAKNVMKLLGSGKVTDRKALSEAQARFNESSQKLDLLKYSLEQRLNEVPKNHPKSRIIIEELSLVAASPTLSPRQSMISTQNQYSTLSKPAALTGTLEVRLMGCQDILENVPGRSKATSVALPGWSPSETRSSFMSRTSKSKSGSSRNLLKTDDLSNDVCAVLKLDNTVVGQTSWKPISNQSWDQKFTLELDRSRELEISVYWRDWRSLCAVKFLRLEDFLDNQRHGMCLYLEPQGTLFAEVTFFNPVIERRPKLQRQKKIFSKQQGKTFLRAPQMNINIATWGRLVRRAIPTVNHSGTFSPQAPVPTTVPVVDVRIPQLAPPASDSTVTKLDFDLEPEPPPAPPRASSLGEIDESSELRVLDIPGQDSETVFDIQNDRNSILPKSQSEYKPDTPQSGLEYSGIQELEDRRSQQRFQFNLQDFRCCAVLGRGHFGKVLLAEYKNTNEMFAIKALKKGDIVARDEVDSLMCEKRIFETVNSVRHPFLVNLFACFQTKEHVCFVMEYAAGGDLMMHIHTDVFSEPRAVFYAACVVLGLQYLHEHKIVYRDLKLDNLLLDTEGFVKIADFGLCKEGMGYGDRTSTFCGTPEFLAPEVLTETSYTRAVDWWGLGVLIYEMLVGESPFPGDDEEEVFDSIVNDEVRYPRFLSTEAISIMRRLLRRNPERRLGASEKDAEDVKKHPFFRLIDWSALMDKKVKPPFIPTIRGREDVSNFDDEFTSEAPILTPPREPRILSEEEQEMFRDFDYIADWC
UniProt O95394, sequence (O95394 whole entry, looked up): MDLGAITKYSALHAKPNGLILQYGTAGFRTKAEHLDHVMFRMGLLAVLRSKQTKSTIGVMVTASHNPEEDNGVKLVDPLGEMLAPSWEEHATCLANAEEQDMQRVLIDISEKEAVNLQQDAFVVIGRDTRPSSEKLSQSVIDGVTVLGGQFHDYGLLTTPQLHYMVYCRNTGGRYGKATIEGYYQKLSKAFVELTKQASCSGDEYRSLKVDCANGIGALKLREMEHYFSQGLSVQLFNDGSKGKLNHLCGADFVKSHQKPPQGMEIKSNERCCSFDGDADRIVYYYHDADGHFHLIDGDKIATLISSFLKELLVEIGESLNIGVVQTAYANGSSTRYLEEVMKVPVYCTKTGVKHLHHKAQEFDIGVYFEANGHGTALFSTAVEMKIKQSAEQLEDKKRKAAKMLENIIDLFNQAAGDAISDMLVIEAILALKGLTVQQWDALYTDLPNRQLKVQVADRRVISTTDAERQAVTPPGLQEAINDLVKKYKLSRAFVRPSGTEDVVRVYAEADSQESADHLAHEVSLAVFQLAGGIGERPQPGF
UniProt P51665, sequence (P51665 whole entry, looked up): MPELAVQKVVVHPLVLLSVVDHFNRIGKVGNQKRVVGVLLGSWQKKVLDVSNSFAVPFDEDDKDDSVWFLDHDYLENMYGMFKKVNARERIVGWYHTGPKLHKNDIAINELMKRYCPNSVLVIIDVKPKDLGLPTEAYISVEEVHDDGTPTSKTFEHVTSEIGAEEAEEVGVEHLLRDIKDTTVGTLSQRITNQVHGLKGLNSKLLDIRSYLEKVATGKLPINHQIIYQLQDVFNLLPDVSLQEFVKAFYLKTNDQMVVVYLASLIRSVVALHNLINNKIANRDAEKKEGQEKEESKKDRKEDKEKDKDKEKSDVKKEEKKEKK
UniProt Q8NBL1, sequence (Q8NBL1 whole entry, looked up): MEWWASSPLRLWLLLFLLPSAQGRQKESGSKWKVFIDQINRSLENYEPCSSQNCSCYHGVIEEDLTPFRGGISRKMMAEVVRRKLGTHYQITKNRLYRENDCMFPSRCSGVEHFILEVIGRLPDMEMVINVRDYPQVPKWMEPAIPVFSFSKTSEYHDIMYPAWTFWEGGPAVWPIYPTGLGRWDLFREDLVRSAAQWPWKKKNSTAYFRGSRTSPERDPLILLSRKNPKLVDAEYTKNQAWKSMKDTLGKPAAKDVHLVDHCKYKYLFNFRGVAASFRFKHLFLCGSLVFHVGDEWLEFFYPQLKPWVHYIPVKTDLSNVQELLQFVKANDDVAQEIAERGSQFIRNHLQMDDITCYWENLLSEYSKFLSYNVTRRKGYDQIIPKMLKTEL
UniProt Q96KB5, sequence (Q96KB5 whole entry, looked up): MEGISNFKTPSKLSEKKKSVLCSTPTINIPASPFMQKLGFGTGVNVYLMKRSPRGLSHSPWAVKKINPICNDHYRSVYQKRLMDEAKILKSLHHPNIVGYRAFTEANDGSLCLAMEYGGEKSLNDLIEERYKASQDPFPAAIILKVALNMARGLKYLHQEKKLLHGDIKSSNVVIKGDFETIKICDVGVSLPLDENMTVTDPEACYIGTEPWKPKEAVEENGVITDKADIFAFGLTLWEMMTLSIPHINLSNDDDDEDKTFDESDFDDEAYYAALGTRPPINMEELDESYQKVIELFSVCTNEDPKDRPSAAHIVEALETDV
UniProt Q13200, sequence (Q13200 whole entry, looked up): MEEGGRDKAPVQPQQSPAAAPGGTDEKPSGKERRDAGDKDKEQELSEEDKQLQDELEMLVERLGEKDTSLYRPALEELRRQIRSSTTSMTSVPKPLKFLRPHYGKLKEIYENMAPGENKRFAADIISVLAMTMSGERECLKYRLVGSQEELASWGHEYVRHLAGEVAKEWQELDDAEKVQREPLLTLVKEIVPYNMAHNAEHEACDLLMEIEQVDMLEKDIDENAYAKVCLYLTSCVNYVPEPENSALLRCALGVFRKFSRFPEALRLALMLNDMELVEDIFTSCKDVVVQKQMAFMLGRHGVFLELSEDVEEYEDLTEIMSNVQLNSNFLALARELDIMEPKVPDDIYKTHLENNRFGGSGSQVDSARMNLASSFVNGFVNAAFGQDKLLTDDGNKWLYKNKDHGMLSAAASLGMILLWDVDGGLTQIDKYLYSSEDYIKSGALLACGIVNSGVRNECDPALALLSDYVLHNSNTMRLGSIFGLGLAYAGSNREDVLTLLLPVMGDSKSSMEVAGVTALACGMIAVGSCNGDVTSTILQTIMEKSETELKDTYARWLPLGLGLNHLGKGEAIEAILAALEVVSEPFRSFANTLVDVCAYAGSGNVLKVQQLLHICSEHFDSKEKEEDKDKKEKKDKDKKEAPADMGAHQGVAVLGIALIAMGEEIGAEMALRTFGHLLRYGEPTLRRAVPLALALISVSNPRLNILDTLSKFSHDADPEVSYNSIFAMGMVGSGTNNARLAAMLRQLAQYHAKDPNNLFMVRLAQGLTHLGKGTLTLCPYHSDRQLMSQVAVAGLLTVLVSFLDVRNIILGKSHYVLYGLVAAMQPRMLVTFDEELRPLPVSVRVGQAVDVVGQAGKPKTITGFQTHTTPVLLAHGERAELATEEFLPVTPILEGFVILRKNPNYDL
UniProt Q93096, sequence (Q93096 whole entry, looked up): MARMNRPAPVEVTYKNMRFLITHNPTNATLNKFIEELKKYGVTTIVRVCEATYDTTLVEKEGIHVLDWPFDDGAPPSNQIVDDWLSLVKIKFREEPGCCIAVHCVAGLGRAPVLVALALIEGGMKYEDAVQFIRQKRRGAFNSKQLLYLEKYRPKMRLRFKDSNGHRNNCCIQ
UniProt Q9Y3C6, sequence (Q9Y3C6 whole entry, looked up): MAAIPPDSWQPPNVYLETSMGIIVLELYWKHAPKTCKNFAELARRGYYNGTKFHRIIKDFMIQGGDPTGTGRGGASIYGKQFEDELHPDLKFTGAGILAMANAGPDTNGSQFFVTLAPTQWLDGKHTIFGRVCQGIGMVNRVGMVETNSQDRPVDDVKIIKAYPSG
UniProt Q9H5K3, sequence (Q9H5K3 whole entry, looked up): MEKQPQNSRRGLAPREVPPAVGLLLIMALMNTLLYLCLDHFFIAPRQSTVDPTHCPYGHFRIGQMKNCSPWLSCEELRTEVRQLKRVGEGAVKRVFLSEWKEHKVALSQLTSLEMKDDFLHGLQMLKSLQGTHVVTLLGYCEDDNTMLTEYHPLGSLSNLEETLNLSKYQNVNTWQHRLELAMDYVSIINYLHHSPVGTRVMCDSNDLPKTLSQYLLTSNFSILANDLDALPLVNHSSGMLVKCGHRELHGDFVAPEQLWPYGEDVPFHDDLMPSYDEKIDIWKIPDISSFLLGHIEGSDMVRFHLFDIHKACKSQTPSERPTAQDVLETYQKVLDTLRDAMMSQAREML
UniProt Q7RTV0, sequence (Q7RTV0 whole entry, looked up): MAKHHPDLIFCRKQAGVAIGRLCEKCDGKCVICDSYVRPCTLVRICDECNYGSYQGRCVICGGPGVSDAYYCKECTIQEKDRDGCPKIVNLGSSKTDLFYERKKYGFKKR

| Target | log2 fold change [1] | log2 fold change [2] | log2 fold change [3] | log2 fold change [4] | log2 fold change (entinostat) | log2 fold change (vorinostat) | log2 fold change (citarinostat) | log2 fold change (silmitasertib) | log2 fold change [5] | log2 fold change [6] |
| --- | --- | --- | --- | --- | --- | --- | --- | --- | --- | --- |
| PPIL1 (UniProt Q9Y3C6) | -0.054 | 0.059 | 0.008 | -0.074 | -0.001 | -0.013 | 0.015 | 0.075 | 0.001 | -0.051 |
| PPIL4 (UniProt Q8WUA2) | -0.021 | -0.085 | 0.002 | -0.071 | 0.011 | 0.016 | 0.033 | -0.005 | -0.005 | -0.1 |
| PHF5A (UniProt Q7RTV0) | -0.004 | 0.009 | 0.101 | 0.051 | -0.017 | -0.08 | 0.014 | 0.082 | -0.024 | -0.003 |
| PDCD2L (UniProt Q9BRP1) | 0.058 | 1.21 (active) | -0.018 | -0.101 | 0.036 | 0.023 | 0.06 | 0 | -0.092 | -0.001 |
| PPOX (UniProt P50336) | -0.042 | -0.228 | -0.182 | -0.009 | 0.04 | 0.003 | 0.02 | 0.158 | 0.094 | 0.018 |
| PLIN2 (UniProt Q99541) | 0.019 | -0.194 | -0.353 | -0.059 | 0.077 | 0.203 | 0.027 | 0.035 | -0.046 | -0.044 |
| PCBP1 (UniProt Q15365) | 0.007 | -0.015 | -0.069 | -0.021 | 0.044 | 0.055 | 0.075 | 0.028 | -0.046 | 0.002 |
| POLR2K (UniProt P53803) | -0.04 | -0.107 | 0.017 | 0.053 | -0.01 | -0.156 | 0.13 | 0.097 | 0.002 | -0.474 (active) |
| PRPF38B (UniProt Q5VTL8) | -0.199 | -0.019 | 0.017 | -0.203 | 0.006 | 0.033 | 0.028 | -0.246 | -0.006 | -0.19 |
| PKN2 (UniProt Q16513) | -0.055 | -0.134 | -0.051 | -0.021 | 0.105 | 0.023 | 0.073 | 0.01 | -0.008 | -0.086 |
| PGM3 isoform 4 (UniProt O95394) | -0.039 | -0.118 | -0.147 | -0.063 | 0.015 | 0.061 | 0.046 | -0.012 | -0.008 | -0.024 |
| PSMD2 (UniProt Q13200) | -0.018 | 0.012 | 0.005 | 0.038 | -0.024 | 0.01 | -0.006 | -0.018 | 0.03 | -0.082 |
| PKN1 isoform 2 (UniProt Q16512) | -0.508 (active) | -0.141 | -0.118 | -0.128 | 0.039 | 0.042 | 0.024 | 0.024 | -0.131 | -0.157 |
| PLEKHM2 (UniProt Q8IWE5) | 0.01 | -0.102 | -0.315 (active) | -0.107 | 0.024 | 0.072 | 0.109 | -0.058 | -0.009 | -0.125 |
| PLCB3 (UniProt Q01970) | -0.005 | -0.086 | -0.141 | -0.023 | 0.037 | -0.008 | -0.007 | 0.008 | 0.005 | 0.064 |
| PSMD7 (UniProt P51665) | -0.04 | 0.001 | -0.035 | 0.029 | -0.049 | -0.002 | -0.048 | 0.016 | 0.051 | -0.089 |
| QRSL1 (UniProt Q9H0R6) | -0.092 | -0.007 | -0.218 | -0.089 | 0.006 | -0.063 | 0.053 | -0.049 | -0.084 | -0.036 |
| PTPA (UniProt A6PVN8) | -0.015 | -0.057 | -0.062 | -0.003 | -0.04 | 0.099 | -0.098 | 0.266 | 0.05 | -0.05 |
| PBK (UniProt Q96KB5) | -0.1 | -0.045 | -0.098 | -0.088 | 0.095 | 0.154 | 0.119 | 0.157 | 0.02 | -0.011 |
| PARP1 (UniProt P09874) | -0.128 | -0.064 | -0.102 | -0.09 | 0.142 | 0.042 | 0.091 | 0.039 | -0.173 | 0 |
| PTP4A1 (UniProt Q93096) | -0.035 | -0.202 | -0.007 | 0.016 | 0.039 | -0.029 | 0.063 | -0.001 | -0.075 | 0.059 |
| POMK (UniProt Q9H5K3) | 0 | 0.058 | -0.173 | -0.044 | 0.045 | 0.04 | 0.105 | 0.101 | 0.017 | -0.303 |
| PARL (UniProt Q9H300) | 0.025 | -0.06 | -0.07 | -0.09 | 0.023 | -0.07 | 0.054 | 0.032 | -0.082 | -0.017 |
| POGLUT1 (UniProt Q8NBL1) | -0.043 | -0.057 | -0.008 | -0.102 | -0.01 | 0.112 | -0.058 | 0 | 0.019 | -0.05 |
| PRKCB isoform 2 (UniProt P05771) | -0.052 | -0.037 | -0.118 | -0.058 | 0.045 | 0.02 | 0.041 | 0.032 | -0.051 | 0.02 |
| POTEI (UniProt P0CG38) | -0.058 | 0.061 | 0.139 | 0.124 | -0.004 | -0.016 | -0.009 | -0.03 | -0.053 | -0.004 |
| PCBP2 isoform 3 (UniProt Q15366) | 0.001 | -0.074 | -0.102 | -0.088 | 0.062 | 0.099 | 0.104 | 0.019 | -0.015 | -0.023 |
| PCNT (UniProt O95613) | -0.341 | -0.277 | -0.106 | -0.294 | -0.129 | -0.137 | -0.076 | 0.11 | -0.142 | -0.233 |
| PPID (UniProt Q08752) | -0.073 | -0.075 | -0.093 | -0.065 | 0.049 | 0.108 | 0.108 | 0.095 | -0.028 | 0 |
| PRKAB1 (UniProt Q9Y478) | -0.015 | 0.186 | -0.015 | 0.035 | 0.056 | 0.063 | 0.089 | 0 | -0.036 | -0.067 |
